Experimental data from PubChem BioAssay AID624297 (National Center for Advancing Translational Sciences (NCATS), 2012).
Where “and” joins values, the source holds several entries; their conditions need not be identical. Equal values may be shown once. Screen size: about 340,000 compounds; about 6,200 (1.8%) were called active. Not shown: some 10% with an inconclusive outcome. The call rests on the fitted dose curve; in most records, active means well fitted activation curve with a large enough effect; inconclusive means small, poorly fitted or top-dose-only effect; inactive means no such curve, though single readings can be large or run the other way. For the sample, actives were picked, then their nearest neighbours and some compounds at random.

assay: A quantitative high throughput screen for small molecules that induce DNA re-replication in SW480 colon adenocarcinoma cells.; further: nearly all actives have a fitted effect of over 55% in size; settings: Hoechst DNA content imaging, 48 h; series mostly up to 46.1 µM
Outline: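 Cells (250 per well) received 23 nL compound or DMSO by pin tool and were kept 48 hr at 37 C, 5% CO2. Nuclei were then stained with Hoechst for 40 min and scanned for DNA content.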
Potency means the concentration at half of the fitted maximal effect.

Potency, inactive:
Cc1cc(C(=O)CCC(=O)NNC(=O)c2ccccc2O)c(C)s1
O=C(Nc1ccc2nc3n(c(=O)c2c1)CCCC3)c1ccc(Cl)nc1
COc1ccc2[nH]cc(/C=C(/C#N)S(=O)(=O)c3ccccc3)c2c1
C(#CCN1CCOCC1)CCCN1CCOCC1
CC1(C)N=C(N)NC(Nc2ccc(Cl)cc2)=N1
CCC1(C)COC(c2ccc(OC)c(OC)c2)OC1 (stereo unspecified)
COc1ccc(OCc2cn3c(C)cc(C)nc3n2)cc1
CCOc1ccc2nc(NC(=O)c3cc([N+](=O)[O-])ccc3N3CCOCC3)sc2c1
COc1cc(OC)cc(C(=O)N[C@H](C(=O)NNC(=O)c2ccc(Br)cc2)C(C)C)c1
COC1C(CO)OC(n2cnc3c(=S)nc(N)[nH]c32)C1O (stereo unspecified)
Cc1cc(C)nc(N/N=C/c2c(C)oc3ccccc23)n1
O=C(O)C1C2C=CC(O2)C1C(=O)Nc1ccccn1 (stereo unspecified)
CC(OC(=O)CNC(=O)c1ccc(Cl)c([N+](=O)[O-])c1)C(=O)NCc1ccco1 (stereo unspecified)
CN1CN(C)c2ccc([N+](=O)[O-])c3cccc1c23
COc1cccc(N2CCN(CC(=O)Nc3ccnn3C3CCCC3)CC2)c1
N#Cc1nc(-c2cccc3ccccc23)oc1N
Cc1cc(NC(=O)COC(=O)/C=C/c2ccc(C)o2)no1
Cc1ccc(C)c(S(=O)(=O)N(C)c2ccc(OC(=O)C3CCN(C(=O)c4ccc(F)cc4)CC3)cc2)c1
Cc1ccc(S(=O)(=O)n2oc(=O)c(C3CCCCC3)c2N)cc1
CC(Oc1ccc2c(-c3ccccc3)cc(=O)oc2c1)C(=O)NC(Cc1c[nH]c2ccccc12)C(=O)O (stereo unspecified)
Cc1cc(Cl)nc(NC(=O)Nc2cccc(Cl)c2)n1
CCN1C[C@@H]2[C@@H]3C(=O)N(Cc4ccccc4)C(=O)[C@@H]3[C@](C)(C1=O)N2C(=O)c1ccc(C(C)(C)C)cc1
CC1CCCCC1NC(=O)Cn1cnc2c1c(=O)n(C)c(=O)n2C (stereo unspecified)
O=C(Nc1cccc(S(=O)(=O)N2CCCCC2)c1)c1cncc(Br)c1
Cc1nc2ccccc2c(C(=O)O)c1-c1ccccn1
Cc1cccc(C(=O)N[C@H](C(=O)NCc2cccs2)C(C)C)c1
O=C(NCCN1CCOCC1)c1ccc2c(c1)ncn2C1CCCC1
CCOC(=O)C1CCCN(C(=O)c2ccc(C)c(S(=O)(=O)N3CCCCC3)c2)C1 (stereo unspecified)
O=C(COC(=O)CSc1ccccc1)Nc1ccc(F)cc1F
O=C(N[C@H]1C/C=C\C(c2ccc(F)cc2)N(Cc2ccccc2)C(=O)C1)OCC1c2ccccc2-c2ccccc21 (stereo partly specified)
Cc1cc(C(=O)N/N=C/c2ccccn2)c2ccccc2n1
Cc1noc(C)c1S(=O)(=O)N(C)C[C@H]1Oc2c(NC(=O)Nc3ccc4c(c3)OCO4)cccc2C(=O)N([C@H](C)CO)C[C@@H]1C
O=C(COc1cccnc1[N+](=O)[O-])Nc1ccc(Cl)cc1F
Cc1ccc(NC(=O)NC2CCCCC2)cc1S(=O)(=O)N1CCOCC1
CC/C(=C(/c1ccccc1)c1ccc(OCC[N+](C)(C)C)cc1)c1ccccc1
C[C@@H]1CN([C@@H](C)CO)C(=O)c2cccc(NS(=O)(=O)c3ccc(F)cc3)c2O[C@H]1CN(C)C(=O)NC1CCCCC1
CC/C(=C\c1ccc(Cl)cc1)c1ccncc1
CCOC(=O)C1=C(C)Nc2nc3ccccc3n2C1c1cccs1 (stereo unspecified)
CCC(=O)c1ccc(OCC(=O)Nc2ccc3nc(C)sc3c2)cc1
O=C(Nc1c[nH]c(=O)[nH]c1=O)OCc1ccccc1
CC1CN(Cc2ccco2)C(=S)N(c2ccccc2)C1=O (stereo unspecified)
Cc1ccc(-n2c(=O)c(C#N)cc3c(=O)n4ccccc4nc32)cc1C
Cc1cc(Cl)ccc1OCCCC(=O)NCc1ccncc1
CC[C@]12c3[nH]c4cc(CCC(=O)N(C)C)ccc4c3CCN1C(=O)[C@@H](CC(=O)NCc1ccco1)C[C@@H]2C(=O)N1CCN(C(=O)c2ccco2)CC1
CCn1nc(C(=O)NNS(=O)(=O)c2cc(/C=C/C(=O)O)cc(OC)c2OC)c2ccccc2c1=O
O=C(NOCc1ccccc1)c1cccc([N+](=O)[O-])c1
COc1ccc(CCNC(=O)COC(=O)c2cc(=O)c3ccccc3o2)cc1
O=C(Nc1ccc2ccccc2c1[N+](=O)[O-])c1ccccc1
O=C(Nc1ccc2c(c1)OCO2)C1CC1(Cl)Cl (stereo unspecified)
O=C(Nc1cccc(-c2cscn2)c1)C1CCN(Cc2ccsc2)CC1
CC(=NNC(=O)c1ccncc1)c1ccc(Cl)c(Cl)c1
O=S(=O)(NCC1CN(S(=O)(=O)c2ccc3c(c2)OCCO3)C1)c1c(F)cccc1F
Cn1ccc(NC(=O)Nc2ccc(Cl)cc2)n1
O=C(COC(=O)COc1cc(Cl)c(Cl)cc1Cl)NC1CC1
COC(=O)[C@]1(Cc2ccccc2)N[C@H](CN(C)S(=O)(=O)c2ccc(OC(F)(F)F)cc2)[C@@H]2C(=O)N(Cc3ccccc3)C(=O)[C@@H]21
N#Cc1c(C(F)(F)F)cc(-c2cccs2)nc1N1CCCCC1
CN(C)c1ccc(C2N(C)C(=O)c3ccccc3N2C)cc1 (stereo unspecified)
CCOC(=O)C1=CN(Cc2ccc(Br)cc2)S(=O)(=O)NC1C (stereo unspecified)
CCOc1cccc(SCc2noc(C(=O)NC(C)C)c2C(=O)O)c1
COc1ccc(Cn2cc(CN3CCS(=O)(=O)N(Cc4ccc(-c5cccc(Cl)c5)cc4)C(C)C3=O)nn2)cc1 (stereo unspecified)
O=C(NNC(=O)c1ccc(Cl)nc1)c1ccc(Br)cc1
Cc1ccc(/C=C/C(=O)Nc2ccc([N+](=O)[O-])c(NC(=O)/C=C/c3ccc(C)o3)c2)o1
COc1ccc(NC(=O)CN(C)C(=O)c2cccc(S(=O)(=O)N3CCN(c4ccccc4)CC3)c2)cc1
O=C(C1CCN(Cc2ccc(Cl)cc2)CC1)N1CCN(Cc2ccc3c(c2)OCO3)CC1
CSCCC(NS(=O)(=O)c1ccc(C)cc1)C(=O)N(C)CC(=O)Nc1ccccc1Br (stereo unspecified)
COCCN(C(=O)C(C)N1C(=O)c2ccccc2C1=O)c1c(N)n(CC(C)C)c(=O)[nH]c1=O (stereo unspecified)
COc1ccc(CC(=O)N[C@@H]2c3cc(OC)c(OC)cc3C[C@H]2OCc2ccccc2)cc1
c1ccc(-n2nnnc2-c2cccnc2)cc1
O=C(O)c1ccc(Cn2cnc3c(=S)nc[nH]c32)cc1
COc1ccc(CCN2CC(C(=O)OCC(=O)NCc3ccccc3Cl)CC2=O)cc1OC (stereo unspecified)
Cc1ccc(C(=O)N/N=C/c2cccc3ccccc23)cn1
CC(NC(=O)c1ccccc1)C(=O)OCC(=O)Nc1cccc(S(=O)(=O)N2CCCC2)c1 (stereo unspecified)
COc1ccc(C2/C(=C(/O)c3ccc4c(c3)CC(C)O4)C(=O)C(=O)N2Cc2ccncc2)cc1 (stereo unspecified)
OCC1(CCOc2ccccc2)CCN(Cc2cn[nH]c2-c2ccccc2)CC1
CC(OC(=O)c1ccc([N+](=O)[O-])cc1)C(=O)NCC1CCCCC1 (stereo unspecified)
Cc1cccc(C)c1NC(=O)C(c1ccccc1)N1CC(=O)Nc2ccccc21 (stereo unspecified)

Potency, active:
Cn1nc(-c2ccccc2)c(CSc2cccc(Cl)c2)c1Cl 16.4 µM
Cc1coc2c(O)cc3c(c12)OC1(N2CCCCC2)C(=O)NCCCC31 (stereo unspecified) 20.6 µM and 7.08 µM
O=c1cc(-c2ccccc2)[nH]c2cc(F)ccc12 0.92 µM
Cc1cccn2c(=O)c3cc(C#N)c(=NC(=O)c4cccnc4)n(CC4CCCO4)c3nc12 (stereo unspecified) 18.4 µM
CCCCCCc1cc2cc(-c3nnc(-c4ccccc4)o3)c(=O)oc2cc1O 3.55 µM
C/C(CC(=O)NCc1ccc(Cl)cc1)=N\NC(=O)COc1ccc(C)cc1Br 14.6 µM
Cc1cccc(C)c1NC(=O)C(Cl)C(=O)c1ccccc1 (stereo unspecified) 16.4 µM
CC1(C)Cc2c(C#N)c(SCc3nc4ccccc4[nH]3)nc(N3CCOCC3)c2CO1 12.6 µM
CCCNC(=O)CSc1nc(Cc2ccccc2)nc2ccccc12 9.2 µM
O=C1C(Cl)=C(Oc2ccccc2)C(=O)c2ccccc21 2.06 µM
COc1ccc(C2=Nn3c(nnc3-c3ccccc3OC)SC2)cc1OC1CCCC1 2.31 µM
CCOc1ccccc1NC(=O)Cn1nnc(C(=O)NCc2cccs2)c1N 0.146 µM
COc1ccc(C(=O)c2c3ccc([N+](=O)[O-])cc3[n+]([O-])n2CCCN)cc1 18.4 µM
NC(=O)c1ccc(NC(=O)COC(=O)c2c3c(nc4ccccc24)/C(=C\c2ccc4c(c2)OCO4)CCC3)cc1 7.31 µM
CCCSC(=S)NC1CCS(=O)(=O)C1 (stereo unspecified) 16.4 µM
Cc1c(C)n(Cc2ccc(Cl)cc2)c2ccc(C(=O)NCCCN3CCOCC3)cc12 20.6 µM
COc1ccc(C)c(Cn2c(-c3nonc3N)nc3ccccc32)c1 5.17 µM
CCOC(=O)c1cnc2sccn2c1=O 14.6 µM
CC(=O)c1ccc(Oc2cc(C)nc(-n3nc(C)cc3C)n2)cc1 1.84 µM
COc1ccccc1N(CC(=O)N/N=C(\C)c1ccccc1O)S(=O)(=O)c1ccc(C)cc1 4.11 µM
